Molecules are shown by their SMILES. The whole screen tested about 48,000 compounds, of which about 13,000 (27%) showed an effect of 50% or more. The list shows a part of the results.

The test system of this experiment is Wolbachia pipientis. Briefly: Anti-Wolbachia Cell-Based Screen. The format is functional. Also on record: scale not given: in the data most compounds retested in dose-response had high values. The settings on record: 5 µM.
Take `COc1ncccc1C(=O)N1CC(c2nc(-c3cccs3)no2)C1`: the “Percent Effect” value came out at 5.63%.

With `CSc1nccc(N2CCCC(c3nccn3C(C)C)C2)n1` (centres undefined), the “Percent Effect” value is reported as 6.418%. Under `O=C(C1CCCCC1)N1C[C@@H]2CCN(c3cnccn3)C[C@@H]2C1.O=C(O)C(F)(F)F` stands 86.55%; under `O=C(O)C(F)(F)F.O=C(O)C(F)(F)F.O=C(O)C(F)(F)F.c1cc(CN2C[C@@H]3OCCN(CCN4CCCC4)[C@@H]3C2)co1`, -5.454%. Under `Cc1ccc(C(=O)O)cc1-c1cccc(C(C)N(C)C)c1` (centres undefined) stands -7.98%. For the compound `Cn1cc(C(=O)N[C@H]2CN(Cc3nccs3)[C@@H]3CCCO[C@H]23)cn1.O=C(O)C(F)(F)F`, the “Percent Effect” value is on record as -3.983%. With `Cc1cnn(CC2CCCN2C(=O)c2cn(C)c3ccccc23)c1` (centres undefined), the “Percent Effect” value came to 141.3%. `CCN(CC(=O)N(C)C)C(=O)c1cc(-c2cccc(Cl)c2)no1`: the “Percent Effect” value was found to be -0.1751%. Under `O=C(O)C(F)(F)F.c1ccc(OCc2nnn3c2CN(c2ncccn2)CCC3)nc1` stands -15.4%; under `O=C(c1cccnc1)N1CCC(c2nc(O)cc(-c3ccncc3)n2)C1` (centres undefined), 89.59%. As for `COc1cccc2cc(CNC(=O)N3CCCC(O)C3)oc12` (centres undefined), the “Percent Effect” value is listed as -11.96%. For the compound `COc1ccccc1OC1(C(=O)O)CCN(c2ccccn2)CC1`, the “Percent Effect” value is on record as -33.54%. As to `CC(C)[C@@H](CO)Nc1cc(-c2cn[nH]c2)ncn1`, the “Percent Effect” value is recorded as 127.6%.

Turning to `O=C(Nc1cc(-c2cccnc2)no1)C1CCCCC1`, the “Percent Effect” value was -34.68%. For the compound `O=C(Nc1ccccc1OC1CCOC1)c1[nH]nc2c1CCCC2` (centres undefined), the “Percent Effect” value is 13.6%. With `CC(C)OCCC1CCCCN1S(C)(=O)=O` (centres undefined), the “Percent Effect” value is 3.961%. With `CCN1C(=O)CC(c2cnn(C)c2)C12CCN(C(=O)C1CC=CC1)CC2` (centres undefined) the figure was -6.196%; with `Cc1nc(C2CCN2c2ncccn2)cc(N(C)C)n1` (centres undefined), 87.93%; with `COCCN1CCc2ncnc(-c3ccccc3)c2CC1.O=C(O)C(F)(F)F`, 98.59%. Take `Cc1noc(C)c1CCc1nc(C2CCOC2)no1` (centres undefined): the “Percent Effect” value is listed as 100.6%. Under `CN1CCN2CCN(Cc3ccccc3Cn3cccn3)CC2C1` (centres undefined) stands -0.2104%; under `CNC(=O)[C@@]12CCCN(c3ncccn3)[C@@H]1CN(c1ncc(C)cn1)C2`, -6.772%; under `Cc1oc(CNC(=O)Cc2ccccc2Cl)cc1C(=O)O`, -14.11%. Under `Cc1noc(C)c1CN(C)CC1CC(C2CCCCC2)=NO1` (centres undefined) stands 7.193%. With `O=C(C1COc2ccccc2O1)N1Cc2cnn(CCO)c2C1` (centres undefined) the figure was -44.4%.

In the case of `COc1ccc(F)cc1CSCC(=O)N(CCC#N)CCC#N`, the “Percent Effect” value is on record as -2.312%. With `CN(Cc1noc2c1CCCC2)C(=O)CN1C(=O)CSc2ccccc21` the figure was 0.5887%; with `Cc1ccnn1CCN1CCCC2(CCC(=O)N(C3CCCC3)C2)C1` (centres undefined), 107.9%. Consider `Cc1nc(-c2cn(CCN)nn2)n(-c2ccc3c(c2)CCC3)n1`, for which the “Percent Effect” value is -87.51%. Regarding `CS(=O)(=O)N1CCC(C(=O)N2CCOc3ccccc32)CC1`, the “Percent Effect” value stood at 5.703%. With `Cc1ncc2c(n1)CN(Cc1cn3ccsc3n1)CC2` the figure was -12.96%; with `COC(=O)c1cccc(NC(=O)CN2CCN(S(C)(=O)=O)CC2)c1`, 0.7545%; with `Cc1ccc(CN2CCC3(CC2)CCN(Cc2ccco2)CC3)cc1.O=C(O)C(F)(F)F.O=C(O)C(F)(F)F`, 0.5302%. `O=C(O)[C@@H]1CCN(C(=O)c2ccccn2)[C@@H]1c1ccc(F)cc1`: the “Percent Effect” value was 129.5%. `COc1cccc(C(=O)N2C[C@@H](C(=O)O)[C@H](c3ccccc3C)C2)c1`: the “Percent Effect” value is given as -3.21%.

For the compound `CC(=O)N(Cc1noc(C2CC2)n1)C1CCN(CC(=O)NC2CC2)C1` (centres undefined), the “Percent Effect” value turned out to be 124.3%.

With `CNCc1ccc([C@@H]2CN(C)C[C@H]2C(N)=O)cc1.Cl`, the “Percent Effect” value amounted to 68.94%.

In the case of `Cc1ncsc1CCCn1ccnc1-c1cc2n(n1)CCCNC2`, the “Percent Effect” value is -0.1089%.

Consider `Cc1noc(C[C@@H]2COC[C@H]3CN(S(C)(=O)=O)C[C@@H]23)n1`, for which the “Percent Effect” value came out at -1.05%. With `CCOC(=O)c1ccc(CNC(=O)c2ccncc2Cl)o1` the figure was 1.896%; with `COCCN1C[C@H]2CN(Cc3cccc(OC)c3)CCN2C1=O`, -3.935%; with `CCNS(=O)(=O)c1ccc(C)c(C(=O)N(C)Cc2ccco2)c1`, -0.5279%. For the compound `CC(C)NC(=O)N1Cc2nccn2CC(CN2CCCC2)C1.O=C(O)C(F)(F)F` (centres undefined), the “Percent Effect” value was determined as 12.37%. With `CNc1ncc(CN(C)Cc2cc3n(n2)CCNC3)cn1` the figure was 11.28%; with `Cc1nc(CNCc2ccc(OC34CCCN(CC3)C4)cc2)n[nH]1` (centres undefined), 103.3%; with `O=C(Nc1nnc(C2CC2)s1)NC1CCN(Cc2ccccc2)C1` (centres undefined), -1.377%. Under `O=C(CN1CCOc2ccccc2C1)N1Cc2cnn(CCO)c2C1` stands 6.512%; under `Cc1cccc(C)c1OCCNC(=O)C[S+]([O-])C1CCCC1` (centres undefined), 0.9364%. Turning to `O=C(CCCOc1ccc(F)cc1F)N1CCCC(n2cccn2)C1` (centres undefined), the “Percent Effect” value worked out at 132.9%. Under `CCN1CC(CN(C)Cc2nc(-c3ccoc3)oc2C)CC1=O` (centres undefined) stands 101.6%; under `Cc1noc(C)c1CN1CCN(Cc2nccn2C)C(C)C1` (centres undefined), -9.694%; under `Cc1csc(C2CCCN(C(=O)c3cc(Cl)c[nH]3)C2)n1` (centres undefined), -0.3257%. With `O=C(CCSc1ccccc1)NCCn1nc2ccccn2c1=O` the figure was 3.117%; with `O=c1cc(CN2C[C@H]3CC[C@@H]2CN(Cc2ccccc2)C3)[nH]c(=O)[nH]1`, 2.734%.

Take `CC(C)(C)CC(=O)Nc1ncn(CC(=O)NCc2ccccc2)n1`: the “Percent Effect” value is recorded as 0.2654%.

For `NC(=O)Nc1cccc(CNC(=O)CCCOCc2ccccc2)c1`, the “Percent Effect” value is listed as -14.12%. Under `Cn1cncc1-c1nnc([C@H]2CCN(CC3CCCCC3)C2)o1` stands -8.237%; under `COc1ccc(CNC(=O)C2=NN(c3ccc(C)cc3)C(=O)CN2)cc1`, -36.41%. Under `Cn1cc(-c2c(C#N)c(N)nc3c2CCc2[nH]ccc2-3)cn1` stands 4.236%. Turning to `CN(C)CC1(O)CCCN(C(=O)Cc2ccc(Cl)c(Cl)c2)C1` (centres undefined), the “Percent Effect” value was 6.381%.

Consider `COCCCC(=O)Nc1cc(Cl)c(Cl)cn1`, for which the “Percent Effect” value is -20.73%. With `CCn1ncc2c1CCCC2NCc1cscn1` (centres undefined) the figure was -5.451%; with `Cc1nn(-c2ccccc2)cc1C(=O)N1CCCC(n2cccn2)C1` (centres undefined), 7.584%. Under `CCOC(=O)c1nc(CN2CCC(NC(=O)C(C)C)CC2)cs1` stands -9.152%; under `Cn1cnn(CC(=O)NCc2ccccc2F)c1=O`, -8.996%. Under `O=C(CNC1(CCO)CCOCC1)Nc1ccc(F)cc1F` stands 0.1585%.

For `O=C(CCCc1nc2ccccc2[nH]1)N1CCCC1c1ccccn1` (centres undefined), the “Percent Effect” value is reported as -11.11%. Regarding `CCN(Cc1cccc(C)c1)Cn1nc(C)c2c(C)onc2c1=O`, the “Percent Effect” value worked out at 127.1%. On to `CCOc1cc(CN2CCCC2)ccc1Oc1cccc(C#N)n1`, for which the “Percent Effect” value is listed as -4.025%. Consider `CCSCCC(=O)NCCn1nc2ccccn2c1=O`, for which the “Percent Effect” value worked out at -5.498%. With `O=C(c1cc(=O)[nH]c(=O)[nH]1)N1CCCCC1c1ccc(F)cc1` (centres undefined) the figure was -19.12%; with `CCCn1[nH]cc/c1=N\C(=O)CN1CCc2c(nc(C3CC3)n2C)C1`, 122.4%. With `CCC(=O)Nc1ccc(F)c(S(=O)(=O)NC(C)(C)C)c1` the figure was -7.233%; with `Cc1nn(C)c(C)c1C1CCCN1C(=O)c1ccc2c(c1)OCCO2` (centres undefined), 107.2%; with `Cc1ccc(CNC(=O)Cn2c(=O)c3cccnc3n2C)cc1F`, 105.8%. Under `CCc1ccc(CN(CCCn2ccnc2)Cc2ccc(C)s2)o1.O=C(O)CC(O)(CC(=O)O)C(=O)O` stands -10.6%. As for `Cc1nn(C)c(C)c1C1COCCN1C(=O)CSC(C)(C)C` (centres undefined), the “Percent Effect” value is -11.83%. Under `O=C(O)CCCC(=O)N1CCC(c2noc3cc(F)ccc23)CC1` stands 110.7%; under `C[C@H]1CCCCN1CCCNc1nccc(-c2c[nH][nH]c2=O)n1`, 112%; under `COc1ncccc1CNC1CCc2c(ccc(=O)n2C)C1.O=C(O)C(F)(F)F.O=C(O)C(F)(F)F` (centres undefined), 100.1%. Turning to `Cc1ccc2c(c1)OC(C)(C)CC2NC(=O)C1CCN(S(C)(=O)=O)CC1` (centres undefined), the “Percent Effect” value is given as -7.671%.

On to `O=C(O)C(F)(F)F.O=C(O)C(F)(F)F.O=C(O)C(F)(F)F.c1cncc(COCC2CN(Cc3cccnc3)Cc3ccnn3C2)c1` (centres undefined), for which the “Percent Effect” value was 11.05%. As for `Cc1cnccc1CN1CCN(C)C2(CCC(=O)N(CC3CC3)CC2)C1` (centres undefined), the “Percent Effect” value is -0.1133%.

For the compound `Cc1sc(Br)cc1S(=O)(=O)NCc1ccccn1`, the “Percent Effect” value is listed as -26.2%. With `COc1cc(C(=O)N2CCC(O)(CN3CCOCC3)C(C)(C)C2)ccn1` (centres undefined) the figure was 1.548%.

For `Cc1nc(C)n(CC2CCCCN2CCCN2CCCC2=O)n1` (centres undefined), the “Percent Effect” value is on record as -1.453%. In the case of `CC(C)(C)c1n[nH]c(C2CN(C(=O)Cn3ccccc3=O)CCO2)n1` (centres undefined), the “Percent Effect” value was 103.2%. With `COCCCNc1ncc(-c2cccc(F)c2)c(-c2nccn2C)n1` the figure was 116.3%. Consider `O=C(CC1COCCN1)NCCc1nc(-c2ccccn2)no1` (centres undefined), for which the “Percent Effect” value is -14.35%. With `O=C(c1ccc(C2CCCO2)s1)N1CCOCC1` (centres undefined) the figure was 12.38%. With `O=S(=O)(c1cccnc1)N1CCN(CC(O)c2cccs2)CC1` (centres undefined) the figure was -0.3613%.

For `Cn1cnnc1CN1CCC2(CCC(=O)N(Cc3ccccn3)C2)CC1`, the “Percent Effect” value is listed as -8.652%. With `COCCNC(=O)C1CN(Cc2ccncc2)Cc2ccnn2C1.O=C(O)C(F)(F)F.O=C(O)C(F)(F)F.O=C(O)C(F)(F)F` (centres undefined) the figure was 13.9%. With `CC(CS(C)(=O)=O)N(C(=O)Nc1ccc(F)cc1F)C1CC1` (centres undefined) the figure was 2.637%; with `O=C(O)C(F)(F)F.O=C(c1cnccn1)N1CCOC2(CCCN(c3ncccc3F)C2)C1` (centres undefined), 105%; with `CCC1COCCN1C(=O)NCc1cccc(-c2cnn(C)c2)c1` (centres undefined), -16.85%. Under `COc1cc2[nH]c(C(=O)O)cc2c(OC)c1C` stands 98.44%; under `CCCN1CCCC2(CCN(c3nc(C)nc4ccsc34)C2)C1=O` (centres undefined), -5.221%; under `O=C(C1CCCCO1)N1CCc2ncnc(NCc3ccon3)c2CC1` (centres undefined), -8.792%.

The values above are taken from ChEMBL document CHEMBL3988442, “University of Dundee, Small-Polar-MMV Screening Library” (2021).
